From PubChem BioAssay (NCI) come the findings set out here.

Among the test systems are T-47D breast; BT-549 breast; MDA-MB-435 melanoma; SW-620 colon; MCF7 breast; HCT-116 colon; HCC-2998 colon; KM12 colon.
What all share (test): NCI-60 one-dose screen, 48 h (100 = growth as untreated, 0 = no growth, -100 = all killed)
Holding throughout (settings): 10 µM unless noted

This is part of a sample that, as a whole, favours compounds with a hit. Of some 83,000 tested, about 20% had one in any assay.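 In brief: 96-well plates, 48 h treatment, single concentration, percent growth endpoint.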 Unmarked numbers belong to inactive results. Active and inactive are the calls of the source. Rule for the calls: active = growth percent below 10; inactive = the rest.

With `CCN(CC)CCCCCNc1cc(OC(=O)c2ccc(Cl)cc2)cc2cccnc12`, the growth in the assay with T-47D breast is 56%; in the assay with BT-549 breast, 98%; in the assay with MDA-MB-435 melanoma it was 120%; in the assay with SW-620 colon, 105%; with MCF7 breast, 86.5%; in the assay on HCT-116 colon, 83.6%. For the same compound, the growth in the assay with HCC-2998 colon is 84.9%; in the assay with KM12 colon, 111%.
Consider `O=C(Nc1nc2ccccc2s1)c1ccc(F)cc1`, for which the growth in the assay with T-47D breast was 55.3%; with BT-549 breast it was 109%; in the assay with MDA-MB-435 melanoma it was 101%; in the assay with SW-620 colon it was 112%; in the assay on MCF7 breast it was 68.1%; in the assay with HCT-116 colon, 92.8%. Besides, the growth with HCC-2998 colon is 69.9%; in the assay with KM12 colon, 52.8%.
`O=[N+]([O-])c1cccc(-c2nc3cc4nc5ccccc5[nH]c4cc3n2)c1`: the growth with T-47D breast is 87.5%; with BT-549 breast, 102%; in the assay with MDA-MB-435 melanoma, 112%; with SW-620 colon, 112%; in the assay with MCF7 breast it was 77.7%; with HCT-116 colon it was 93.1%. In addition, the growth in the assay with HCC-2998 colon is 112%; with KM12 colon, 100%.
On to `Nc1n[nH]c2ccc([C@H]3[C@@H]4C5CCC(C5)[C@@H]4c4c(ccc5[nH]ncc45)N3S(=O)(=O)C3CC3)cc12` (some centres not stated), for which the growth is 64.6% in the assay with T-47D breast; -2.63% (active) in the assay on BT-549 breast; -35.3% (active) with MDA-MB-435 melanoma; 21.9% with SW-620 colon; 13.1% with MCF7 breast; 4.97% (active) in the assay on HCT-116 colon. Also, the growth in the assay on HCC-2998 colon was 18.4%; in the assay on KM12 colon, 7.27% (active).
As for `CCCn1cc2c(=O)nc3sc(Cc4ccccc4)c(C)n3c2n1`, the growth in the assay with T-47D breast was 84.8%; in the assay on BT-549 breast it was 106%; with MDA-MB-435 melanoma, 106%; in the assay on SW-620 colon, 101%; in the assay with MCF7 breast, 91.6%; with HCT-116 colon, 102%. For the same compound, the values for the growth in the assay on HCC-2998 colon and with KM12 colon were 104% and 94.4%, respectively.
Take `O=C(/C=C(/C=C/c1ccc2[nH]ccc2c1)OB(F)F)/C=C/c1ccc2[nH]ccc2c1`: the growth was 6.23% (active) in the assay with T-47D breast; -28.2% (active) in the assay with BT-549 breast; -4.54% (active) in the assay on MDA-MB-435 melanoma; 6.41% (active) in the assay with SW-620 colon; 12.5% in the assay on MCF7 breast; -79% (active) in the assay on HCT-116 colon. Further, the growth was -88.3% (active) in the assay on HCC-2998 colon and -5.34% (active) in the assay on KM12 colon.
For the compound `NC(=O)c1c(NC(=O)c2ccc3ccccc3c2)sc2c1CCC(=O)C2`, the growth is 33.4% in the assay with T-47D breast; 20.9% with BT-549 breast; 92.8% in the assay on MDA-MB-435 melanoma; 14.3% in the assay on SW-620 colon; 52.6% with MCF7 breast; 7.15% (active) in the assay on HCT-116 colon. Further, the growth with HCC-2998 colon is 107%; in the assay with KM12 colon it was 34.9%.
For the compound `N#Cc1c(-c2ccccc2)[nH]c2ncc(-c3ccccc3)n2c1=O`, the growth in the assay with T-47D breast is 71.9%; with BT-549 breast it was 89.1%; in the assay on MDA-MB-435 melanoma it was 102%; with SW-620 colon it was 101%; in the assay with MCF7 breast, 71.3%; in the assay on HCT-116 colon it was 87%. Besides, the growth in the assay with HCC-2998 colon was 83.3%; in the assay with KM12 colon it was 89.8%.
Take `C[PH+](c1nc2ccccc2nc1[PH+](C)C(C)(C)C)C(C)(C)C.C[PH+](c1nc2ccccc2nc1[PH+](C)C(C)(C)C)C(C)(C)C.[Au+].[Cl-]` (configuration not stated): the growth was -79.9% (active) with T-47D breast; -74.4% (active) in the assay with BT-549 breast; -79.3% (active) in the assay on MDA-MB-435 melanoma; -100% (active) in the assay on SW-620 colon; -84.3% (active) in the assay with MCF7 breast; -100% (active) with HCT-116 colon. In addition, the growth with HCC-2998 colon is -100% (active); in the assay with KM12 colon, -99.3% (active).
Turning to `Cn1cc(-c2csc(-c3c[nH]c4ccc(Br)cc34)n2)c2ccnc(Cl)c21`, the growth in the assay on T-47D breast is 25.9%; in the assay with BT-549 breast, 84.1%; in the assay on MDA-MB-435 melanoma, 78.5%; with SW-620 colon, 8.27% (active); in the assay on MCF7 breast, 46.6%; in the assay with HCT-116 colon, 49.8%. In addition, the growth in the assay with HCC-2998 colon was 82.9%; with KM12 colon it was 50.8%.
As for `Cc1ccc(Nn2c(SCC(=O)Nc3nc(-c4ccccc4)cs3)nc(C)c2C)cc1`, the growth in the assay with T-47D breast is -2.45% (active); with BT-549 breast, 63.5%; in the assay on MDA-MB-435 melanoma, 76.7%; in the assay with SW-620 colon, 98.8%; with MCF7 breast, 28.5%; in the assay on HCT-116 colon it was 40.2%. Besides, the growth is 92% in the assay on HCC-2998 colon and 82.9% in the assay with KM12 colon.
Turning to `COc1ccc(/C=C/C(=O)c2ccc(Nc3ccnc4cc(Cl)ccc34)cc2)cc1`, the growth in the assay with T-47D breast is 83.1%; in the assay on BT-549 breast it was 101%; in the assay on MDA-MB-435 melanoma it was 85.6%; in the assay with SW-620 colon, 93.7%; with MCF7 breast it was 76.2%; with HCT-116 colon, 34%. Further, the growth is 58.7% in the assay with HCC-2998 colon and 154% with KM12 colon.
`COCCn1cc(-c2csc(-c3cn(C)c4ccc(Br)cc34)n2)c2cccnc21`: the growth with T-47D breast was 17.6%; in the assay on BT-549 breast it was 64.6%; in the assay with MDA-MB-435 melanoma, 61.2%; in the assay with SW-620 colon it was 21.9%; in the assay on MCF7 breast, 50.2%; in the assay with HCT-116 colon, 49.2%. The growth is 25.7% in the assay on HCC-2998 colon and 23.8% with KM12 colon.
Consider `N#Cc1c(-c2ccc(Cl)cc2)c(C#N)c2c(C#N)c(N)nn2c1N`, for which the growth in the assay on T-47D breast was 57%; in the assay on BT-549 breast it was 75.5%; with MDA-MB-435 melanoma it was 95.4%; with SW-620 colon it was 94.7%; in the assay on MCF7 breast, 81.3%; in the assay on HCT-116 colon, 96.1%. Besides, the growth with HCC-2998 colon was 102%; in the assay on KM12 colon, 92.9%.
